# Compound activity from PubChem BioAssay.
# Compounds with a hit are over-represented: about 11% of the library has one in this group of screens.
# PNC assembly inh = perinucleolar compartment assembly inhibition. actives 3.1% (n = 140,000). PC3M PTB-GFP, PNC prevalence imaging, 16 h; hits give low values. activity change (PNC), negative = inhibition, % at 10 µM;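 active = readout at or below -70, meaning at least 70% loss of cells showing the perinucleolar compartment, a nuclear body marking cancer cells; inconclusive = readout between -30 and a set limit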;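 also: plate controls were DMSO wells for no effect and camptothecin positive control wells for full effect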
#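 PC3M cells stably expressing PTB-GFP, 750–1000 cells/well, treated 16 h at 37 °C with compound (23 nl of library stock), in duplicate. After paraformaldehyde fixation and Hoechst stain, imaged at 20x; PNC prevalence scored by image analysis.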
# ALDH1A1 block = inhibitors of human aldehyde dehydrogenase 1A1 | Potency, µM (top dose mostly 75.3 µM), for the others: top-dose activity, negative = inhibition, most hits filed as inhibitors | AID 1030 | actives 7.3% (n = 220,000) | Purified ALDH1A1, NADH fluorescence, propionaldehyde substrate | P00352;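 also: potency is read from the fitted curve at half-maximal effect; plate controls were no enzyme wells and a reference inhibitor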
# HPGD inh = blocks human HPGD enzyme activity. purified HPGD, NADH fluorescence kinetic, PGE2 substrate. actives 4.3% (n = 150,000). Potency, µM, without a hit: top-dose activity change, negative = inhibition, hits mostly inhibitors; also: potency is read from the fitted curve at half-maximal effect
# Target sequence (P15428 whole entry, looked up): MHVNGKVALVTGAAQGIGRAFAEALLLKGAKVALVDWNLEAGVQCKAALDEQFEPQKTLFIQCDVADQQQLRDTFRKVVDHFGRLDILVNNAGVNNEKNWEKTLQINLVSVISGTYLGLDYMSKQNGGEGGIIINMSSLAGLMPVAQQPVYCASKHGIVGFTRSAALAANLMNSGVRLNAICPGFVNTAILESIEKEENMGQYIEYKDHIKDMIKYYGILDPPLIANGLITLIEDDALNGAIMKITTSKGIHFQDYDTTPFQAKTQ
#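 20 nM HPGD preincubated 15 min at room temperature with compound in 50 mM Tris-HCl pH 8, 0.01% Tween 20. Started with 1 mM NAD+ and 30 uM prostaglandin E2; NADH fluorescence (360/450 nm) read 5 times over 30-s intervals, last minus first.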
# Starred values were filed as active, the others as inactive; ? = inconclusive; nt = not tested or not shown; [ ] = remark or other dose. Unless noted, calls follow the shape of the dose curve; as a rule, active = well fitted inhibition curve with a large enough effect (not every such curve was filed as active); inconclusive = small, poorly fitted or top-dose-only effect, or another doubt; inactive = no such curve, though single readings can be large or run the other way. Unless noted, % is scaled to controls: 0 for no effect and ±100 for the full control effect.
SMILES,PNC assembly inh,ALDH1A1 block,HPGD inh
O=C1/C(=C/c2cccnc2)Oc2cc(OS(=O)(=O)c3ccc(Cl)cc3)ccc21,?,1.58µM*,-23.0%
COc1cc(C2c3[nH]c4ccccc4c3CC3C(=O)N4C(Cc5c([nH]c6ccccc56)C4c4cc(OC)c(OC)c(OC)c4)C(=O)N32)cc(OC)c1OC (stereo not drawn),nt,0.9%[13.5 µM],nt
COc1cc2c(=O)n(Cc3ccco3)c(=O)n(CC(=O)c3ccc(Br)cc3)c2cc1OC,18.2,0.398µM*,-3.0%
c1nc2n(n1)C1=C(CCCC1)C1(CCCCC1)N2,nt,-10.3%,nt
Cc1ccc(S(=O)(=O)NC(=O)NC(C)Cc2ccccc2)cc1 (stereo not drawn),nt,-5.5%,nt
Cc1ccc(CN2CCC(CO)(CC3CCCCO3)CC2)o1 (stereo not drawn),nt,6.2%,nt
N#Cc1ccc(Oc2cccc(C(=O)O)c2)cc1C#N,5.9,6.7%,nt
CSc1nnc(-c2ccco2)c(-c2ccco2)n1,3.6,3.55µM*,8.91µM*
Cc1ccc(-n2nnnc2SCC#N)cc1,nt,-7.0%,nt
N#CCCn1c(=O)c(-c2ccc(F)cc2)nc2cnc(Oc3cccc(Cl)c3)nc21,nt,?,-18.1%
C#CCn1cc(/C=N/Nc2nc3ccccc3[nH]2)c2ccccc21,-12.5,?,?
C/C=C/c1ccc(OCC(=O)OCC)c(OC)c1,nt,18.0%,nt
CCc1nnc(NC(=O)C2CCCO2)s1 (stereo not drawn),nt,10.8%,nt
CCN1CCC(CNCc2cn(-c3ccc(OC)cc3)nc2-c2ccccc2Cl)C1 (stereo not drawn),nt,-9.4%,nt
O=C(NCc1ccco1)c1cnn2cccnc12,nt,-17.6%,nt
Nc1nc(-c2ccccc2)c(C(=O)Nc2ccccc2)s1,nt,-13.1%,nt
O=C(COC(=O)c1c[nH]c(=O)[nH]c1=O)Nc1ccccc1,nt,13.3%,nt
O=C(C[N+]1(CC#Cc2ccccc2)CCCCC1)c1ccc(Cl)cc1,nt,22.4µM*,nt
CC(=O)Nc1sc(N/N=C\c2ccccc2)nc1-c1cccs1,-20.5,?,-28.7%
COC(=O)CCS(=O)(=O)c1cc(Cl)ccc1Cl,-137.9*,9.1%,-14.9%
Fc1ccc(Nc2nc3ccccc3s2)cc1,nt,0.6%,nt
CC(=O)CSc1nnc(NC(=O)CCc2ccccc2)s1,13.9,?,-7.7%
O=C(c1ccccc1)c1c[nH]cc1-c1ccccc1,-100.0*,?,-18.7%
COc1ccc(C(=O)O)cc1S(=O)(=O)NCCN(C)C,nt,10.7%,nt
O=C(CSc1ncccc1C(=O)O)NC12CC3CC(CC(C3)C1)C2,nt,-3.0%,nt
SMILES,PNC assembly inh,ALDH1A1 block,HPGD inh
CC1=CC(=O)C=CC1(C)C(Cl)Cl (stereo not drawn),91.0,-3.6%,-5.3%
CC1CCN(C(=S)c2ccccc2O)CC1,-8.7,?,6.31µM*
CC1=CC(c2ccccc2)n2nc(NS(=O)(=O)c3ccc(C)cc3)nc2N1 (stereo not drawn),-10.2,0.631µM*,?
CCc1nc(SCc2cc(Cl)ccc2OC)n[nH]1,16.9,-3.3%,12.6µM*
O=C(NC1CCCCC1)c1ccc(CNc2ccccc2)o1,-25.7,?,-15.2%
CN(c1ccc(OCc2nnc(-c3ccccc3)o2)cc1)S(=O)(=O)c1ccccc1,?,5.1%,7.94µM*
O=C(N1CCOCC1)C1(c2ccccc2)CCCCC1,-105.1*,-14.9%,7.4%
CCOC(=O)c1c(N2C(=O)C=CC2=O)sc(C)c1C,?,0.501µM*,2µM*
Cc1cc(C)c(S(=O)(=O)N2CCN(C(=O)N(C)C)CC2)c(C)c1,nt,4.47µM*,nt
C/C(=N/NS(=O)(=O)c1ccc(Br)cc1)c1ccc(NC(=O)c2ccc(C)o2)cc1,-16.3,-7.5%,-13.2%
COc1cccc(OC)c1C(=O)OCC(=O)Nc1ccc(OC(F)(F)F)cc1,30.8,-1.2%,-25.8%
CCc1ccc(N(C(=O)c2csnn2)C(C(=O)NC(C)(C)C)c2cccnc2)cc1 (stereo not drawn),nt,12.6µM*,nt
O=C(CCCn1c(SCC(=O)NC2CCCCC2)nc2ccccc2c1=O)NCC1CCCO1 (stereo not drawn),-7.7,?,?
CN(Cc1c(C(=O)N(C)Cc2ccccc2)nc2ccccn12)CC1Cc2ccccc2O1 (stereo not drawn),nt,14.1µM*,nt
O=C1CCC(c2ccccc2)(C2CCN(Cc3ccccc3)CC2)C(=O)N1 (stereo not drawn),nt,0.7%,nt
c1ccc(CCNc2ccccc2)cc1,nt,-12.7%,nt
CC(=O)Nc1cc(C(=O)N2CCCC2)ccc1S(=O)(=O)c1ccc(C)cc1,15.6,-6.5%,-9.3%
C=CCOc1ccc2ccccc2c1/C=N/O,27.4,-1.9%,2.51µM*
CN1CCN(C(=S)c2cn(Cc3ccc(Br)cc3)c3ccccc23)CC1,nt,-5.8%,nt
N#CCCCS(=O)(=O)c1nnnn1-c1ccc(F)cc1Br,nt,17.8µM*,-9.6%
Cc1c(C(=O)NCC2COc3ccccc3O2)oc2ccc(S(=O)(=O)N3CCOCC3)cc12 (stereo not drawn),?,-11.9%,-26.2%
CN(C)S(=O)(=O)c1ccc(S(=O)(=O)Nc2ccc3c(c2)oc2ccccc23)cc1,?,12.6µM*,-11.6%
CC[C@H](C(=O)c1cccs1)C(O)(C(F)(F)F)C(F)(F)F,nt,-8.5%[13.5 µM],-5.9%
Cc1ccc(Cn2c(O)c(N=NC(=S)Nc3ccccc3F)c3ccccc32)cc1,nt,11.2µM*,nt
CCN(CC)C1=N/C(=C\c2ccc(OC)cc2)C(=O)N1c1ccccc1,-22.0,?,-19.6%
SMILES,PNC assembly inh,ALDH1A1 block,HPGD inh
COC(=O)c1ccc(NC(=O)CN2CCN(c3ccc(Cl)cc3)CC2)cc1,5.8,22.4µM*,-28.4%
CC(C)NC(=O)[C@@H]1C[C@H]1[C@@H](NC(=O)OCc1ccccc1)c1ccccc1,nt,0.6%,-9.4%
CCNc1nc(=S)nc(NCc2ccccc2)[nH]1,nt,14.2%,nt
CC1CC(C)(C)NC(=S)N1CC(=O)N1CCN(Cc2ccc3c(c2)OCO3)CC1 (stereo not drawn),nt,3.9%,nt
O=C(O)CC/C(=N/Nc1ncc(C(F)(F)F)cc1Cl)C(=O)O,nt,5.0%,nt
N#Cc1ccc(CN2CC3(CCN(C(=O)c4cc(C(F)(F)F)cc(C(F)(F)F)c4)CC3)C2)cc1,nt,7.5%,-6.6%
Cc1c(C(=O)N2CCOCC2)oc2c1C(=O)CC(C)(C)C2,?,-11.9%,-8.0%
COc1cc(NS(=O)(=O)c2ccc(NC(=S)NC(=O)c3sc4ccccc4c3Cl)cc2)nc(OC)n1,-19.7,11.2µM*,25.1µM*
C=CCNC(=S)NNC(=O)c1ccc(Br)cc1,-29.3,-4.0%,-17.1%
COc1cccc(CNC(=O)CCC2CCCN(c3cc(C)nc(N)n3)C2)c1 (stereo not drawn),nt,5.0%,nt
O=C(CCC1COc2ccccc2O1)NCC1COc2ccccc2O1 (stereo not drawn),-100.0*,0.2%,-19.1%
O=C(CCc1ccc(S(=O)(=O)NC2CCCCC2)cc1)NCc1ccccn1,nt,-4.7%,nt
